{
  "source": "PubChem BioAssay AID463173",
  "about": "(ICCB-Longwood Screening Facility, Harvard Medical School, 2010)",
  "note": "About 4,300 (8.3%) of roughly 52,000 compounds were called active. The full list was thinned out, with actives kept by preference. Unmarked numbers belong to inactive results. Rule as the data show it: active = survival mostly below about 52% (no sharp cut-off); inactive = mostly above about 56%.",
  "data": [
    {"test_system": "DeltatarO mutant", "test": "S. aureus survival, RN4220 and DeltatarO strains – OD600, teichoic acid synthesis inhibitors, primary screen (AID 463173)", "settings": "S. aureus RN4220 wild type/DeltatarO growth, OD600, 18 h, hits give low values, screened at 18.75 µg/mL (by protocol)", "values": [
      {"smiles": "CNC(=O)c1ccc(Nc2nnc(-c3ccc(C)c(S(=O)(=O)N4CCOCC4)c3)c3ccccc23)cc1", "survival": "61%"},
      {"smiles": "CCCCn1c(CNC(=O)C23CC4CC(CC(C4)C2)C3)nnc1SCC(=O)Nc1ccccc1", "survival": "54%"},
      {"smiles": "O=C(CCCCn1c(=O)c2ccccc2n(Cc2ccc(Cl)cc2)c1=O)NCc1ccccc1Cl", "survival": "97%"},
      {"smiles": "Oc1ccccc1-c1nc(/C=C/c2ccccc2Cl)no1", "survival": "67%"},
      {"smiles": "O=C(Cn1cc(S(=O)(=O)Cc2ccccc2F)c2ccccc21)NCc1ccccc1", "survival": "87%"},
      {"smiles": "CCC1CCCCN1C(=O)Cn1c(=O)n(CCCCCC(=O)NCc2ccccc2)c(=O)c2sccc21", "note": "(stereo not drawn)", "survival": "69%"},
      {"smiles": "Nc1nc(SCC(=O)Nc2cccc(C(F)(F)F)c2)n[nH]1", "survival": "63%"},
      {"smiles": "COC(=O)c1ccc(NC(=O)c2c(-c3ccccc3)c(-c3ccccc3)nn(C)c2=O)cc1", "survival": "58%"},
      {"smiles": "CCOC(=O)c1c(-c2ccccc2)oc2ccc(N(C(C)=O)S(=O)(=O)c3ccc(CC)cc3)cc12", "survival": "69%"},
      {"smiles": "CCOC(=O)c1c(C)[nH]c(C)c1S(=O)(=O)N1CCCC(C(=O)Nc2ccc(C)c(N(C)C)c2)C1", "note": "(stereo not drawn)", "survival": "88%"},
      {"smiles": "Cc1ccc(C(=O)Nc2nnc(S(=O)(=O)N3CCCc4ccccc43)s2)cc1", "survival": "39% (active)"},
      {"smiles": "Cc1cc(OCC(=O)Nc2ccc3c(c2)OCCO3)cc(C)c1Cl", "survival": "77%"},
      {"smiles": "O=C(C1CCCCC1)N1CCN(c2ncnc3c2cnn3-c2ccccc2)CC1", "survival": "101%"},
      {"smiles": "COc1ccc2oc(-c3ccc(C)c(NC(=O)c4ccc(-c5ccccc5[N+](=O)[O-])o4)c3)nc2c1", "survival": "42% (active)"},
      {"smiles": "COc1ccc(CCNC(=O)c2ccc3c(c2)OCO3)cc1", "survival": "110%"},
      {"smiles": "COc1ccc(NC(=O)c2ccco2)cc1NC(=O)c1cccc(F)c1", "survival": "89%"},
      {"smiles": "Cc1ccccc1CSc1cn(CC(=O)N2CCCCCC2)c2ccccc12", "survival": "68%"},
      {"smiles": "CC(C)Oc1ccc(CNC(=O)c2cnc3sc(N4CCCCC4)nn3c2=O)cc1", "survival": "124%"},
      {"smiles": "CCOC(=O)c1ccccc1NC(=O)Cn1c(=O)n(-c2ccc(CC)cc2)c(=O)c2c(C)c(C(=O)N(C)C)sc21", "survival": "0% (active)"},
      {"smiles": "COc1ccccc1NC(=O)c1oc2ccccc2c1NC(=O)C1CCCCC1", "survival": "43% (active)"},
      {"smiles": "O=c1[nH]c(-c2ccc(S(=O)(=O)N3CCCC3)cc2)nc2sc3c(c12)CCCC3", "survival": "120%"},
      {"smiles": "COc1ccc(Br)c2c1-c1nc(NC(=O)c3ccccc3SC)sc1C2", "survival": "105%"},
      {"smiles": "CC1CN(C(=O)C(C)Sc2nc(-c3ccccc3)cc(C(F)(F)F)n2)CC(C)O1", "note": "(stereo not drawn)", "survival": "78%"},
      {"smiles": "Cc1ccc(NC(=O)Cn2c(=O)n(CC(=O)NCCc3ccccc3)c(=O)c3ccccc32)cc1", "survival": "89%"},
      {"smiles": "CC(C)Sc1ncc(Cl)c(C(=O)Nc2ccc(S(=O)(=O)Nc3ncccn3)cc2)n1", "survival": "50%"},
      {"smiles": "Cc1ccc(-n2ncc3c(N4CCN(Cc5ccccc5)CC4)ncnc32)cc1Cl", "survival": "87%"},
      {"smiles": "COc1ccc(Cn2ccn(CC(=O)Nc3cc(C)ccc3C)c(=O)c2=O)cc1", "survival": "47% (active)"},
      {"smiles": "COc1ccc(-c2cn3c(n2)sc2cc(C(=O)NCCCN4CCN(C)CC4)ccc23)cc1", "survival": "95%"},
      {"smiles": "COC(=O)c1ccc(NC(=O)CCS(=O)(=O)c2ccc(Br)s2)cc1", "survival": "60%"},
      {"smiles": "Cc1ccc(Cl)cc1-n1c(=O)c2sc3ccccc3c2n(CC(=O)NC2CCCCC2)c1=O", "survival": "77%"},
      {"smiles": "CCOc1ccccc1N1CC(c2nc3ccccc3n2CCOc2ccc(OC)cc2)CC1=O", "note": "(stereo not drawn)", "survival": "62%"},
      {"smiles": "CCOc1ccc(C(=O)OC(C)CN2CCCCC2)cc1", "note": "(stereo not drawn)", "survival": "96%"},
      {"smiles": "COc1cc(NC(=O)C(Cc2ccccc2)NS(=O)(=O)c2cccs2)cc(OC)c1", "note": "(stereo not drawn)", "survival": "102%"},
      {"smiles": "Cn1cnc(S(=O)(=O)N2CCC(C(=O)NCc3ccccc3Cl)CC2)c1", "survival": "118%"},
      {"smiles": "CN1CCN(c2oc(-c3ccc(COc4ccc(Cl)cc4)o3)nc2C#N)CC1", "survival": "45% (active)"},
      {"smiles": "O=C(c1ccc(Cl)cc1)N(Cc1ccco1)Cc1ccco1", "survival": "97%"},
      {"smiles": "COc1ccc(NC(=O)/C(C#N)=C/c2ccc(OCc3cc(=O)n4nc(C)sc4n3)cc2)cc1", "survival": "61%"},
      {"smiles": "COc1ccc(N2CCN(CCCNC(=O)C3COc4ccccc4C3)CC2)cc1", "note": "(stereo not drawn)", "survival": "131%"},
      {"smiles": "CCOc1ccc(NC2SC(=O)N(Cc3ccccc3)C2=O)cc1", "note": "(stereo not drawn)", "survival": "42% (active)"},
      {"smiles": "CCCOC1(C(F)(F)F)NC(=O)N(c2ccc(Cl)cc2)C1=O", "note": "(stereo not drawn)", "survival": "66%"},
      {"smiles": "Cc1cc(Nc2cc(Cl)ccc2C)n2nc(Cc3ccccc3)nc2n1", "survival": "50%"},
      {"smiles": "CC(=O)C1=C(OC(=O)C(C)C)c2ccccc2S(=O)(=O)N1Cc1ccccc1", "survival": "104%"},
      {"smiles": "O=C(c1ccccc1F)N1c2nc(-c3ccco3)nn2C2(CCCCC2)[C@@H]2CCCC[C@@H]21", "survival": "69%"},
      {"smiles": "CCN1CCc2c(sc(NC(=O)CSc3ccccc3)c2-c2nc3ccccc3s2)C1", "survival": "-5% (active)"},
      {"smiles": "COc1ccc(NC(=O)c2c(NCc3sccc3C)sc3c2CCCCC3)c(OC)c1", "survival": "85%"},
      {"smiles": "COc1cccc(CNC(=O)c2ccc3c(=O)n4nc(Nc5ccccc5)sc4nc3c2)c1", "survival": "88%"},
      {"smiles": "COc1ccc(C(=O)NCC(c2cccnc2)N2CCc3ccccc3C2)cc1", "note": "(stereo not drawn)", "survival": "77%"},
      {"smiles": "COc1ccccc1OCCCn1c(-c2ccc(Cl)cc2)nc2ccccc2c1=O", "survival": "29% (active)"},
      {"smiles": "COc1ccccc1NC(=O)c1cc2c(C)nn(-c3ccccc3)c2s1", "survival": "0% (active)"},
      {"smiles": "CCCSc1oc(-c2cccs2)nc1S(=O)(=O)c1ccc(C)cc1", "survival": "41%"},
      {"smiles": "COCCCNC(=O)CSc1nc2cc(OC)c(OC)cc2c2nc(-c3ccccc3)nn12", "survival": "78%"},
      {"smiles": "Cc1ccc(Cl)cc1-n1c(SCC(=O)NCc2ccccc2)nc2n[nH]c(C)c2c1=N", "survival": "81%"},
      {"smiles": "CC(C)(C)OC(=O)N1CCC(c2c(C(=O)NC3CCN(Cc4ccccc4)CC3)cnn2-c2ccc(F)cc2F)CC1", "survival": "-2% (active)"},
      {"smiles": "COc1cccc(CNC(=O)c2cc3c(-c4ccccc4F)nn(C)c3s2)c1", "survival": "59%"},
      {"smiles": "CN1C(=O)/C(=C/C=C2/Sc3ccccc3N2CCO)SC1=S", "survival": "108%"},
      {"smiles": "COc1ccc(/C=C/C(=O)Nc2sc3c(c2C(N)=O)CCC(C)C3)cc1OC", "note": "(stereo not drawn)", "survival": "34% (active)"},
      {"smiles": "CCOc1ccc(-c2nonc2NC(=O)c2oc3ccc(C)cc3c2C)cc1OCC", "survival": "43%"},
      {"smiles": "Cc1ccc(C)c(N2CCN(C(=O)c3cc4cc5ccc(C)cc5nc4s3)CC2)c1", "survival": "95%"}
    ]}
  ]
}
